This is an account of results in PubChem BioAssay (Tox21).

Assay [1] can be described thus: Nuclear factor erythroid 2-related factor 2/antioxidant responsive element (Nrf2/ARE) small molecule agonists: qHTS cell viability counter screen in human keratinocytes (AID 1919968; active means well fitted curve in the direction sought with a large enough effect in the repeat runs; an effect the other way counts as inactive or inconclusive; further: nearly all actives have a fitted effect of over 55% in size; further: potency means the concentration at half of the fitted maximal effect). To be noted: KeratinoSens HaCaT ARE cells viability, CellTiter-Fluor, 24 h; series mostly up to 92.4 µM. The procedure, abridged: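 Cytotoxicity was multiplexed with the Nrf2/ARE luciferase assay in the same wells. Stably transfected HaCaT keratinocytes were treated with test compounds for 23 h at 37 C. Cell viability was then measured by CellTiter-Fluor fluorescence.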
Background: In qHTS, concentration-response curves come from the screen itself.

Assay [2] is described as follows: Nuclear factor erythroid 2-related factor 2/antioxidant responsive element (Nrf2/ARE) small molecule agonists: luciferase reporter gene qHTS assay in human keratinocytes (AID 1919969). Further: nearly all actives have a fitted effect of over 35% in size. Further: potency means the concentration at half of the fitted maximal effect. The following applies: KeratinoSens HaCaT ARE-luciferase, luminescence, 24 h; series mostly up to 92.4 µM. Background: In a reporter assay the amount or activity of a reporter protein is the signal.

Assay [3] concerns the target Gonadotropin-releasing hormone receptor (Homo sapiens) (UniProt P30968). The assay can be described thus: Human gonadotropin-releasing hormone receptor (GnRHR) small molecule agonists, calcium flux assay in GnRHR-HEK293 cells (AID 1920063). Further: nearly all actives have a fitted effect of over 35% in size. The following applies: calcium flux fluorescence, agonist mode; series mostly up to 57.6 µM. The procedure, abridged:
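Agonist activity was measured as intracellular calcium flux in HEK293 cells engineered to stably express human GnRHR. After dye loading for 1 hour at 37 C, compounds in DMSO were added and fluorescence was followed for 3 minutes.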
(Calcium assays in cells follow changes in intracellular calcium, usually with a dye or a luminescent sensor.)

Assay [4] has as its target KiSS-1 receptor (Homo sapiens) (UniProt Q969F8). The experiment in a line: Human kisspeptin (KISS1R) small molecule agonists, calcium flux assay in KISS1R-HEK293 cells (AID 1920064; active means well fitted curve in the direction sought with a large enough effect in the repeat runs; an effect the other way counts as inactive or inconclusive). To be noted: KISS1R-HEK293, calcium flux fluorescence, agonist; series mostly up to 76.8 µM. In short, it runs like this:
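Agonist activity is monitored as intracellular calcium rise in engineered HEK293 cells carrying human KISS1R. Cells are dye-loaded for 1 h at 37 C before compound addition, and fluorescence is recorded for 3 min.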

A short description of assay [5]: G protein-coupled receptor (GPCR) small molecule agonists, calcium flux assay: HEK293 wild type cell line counter screen (AID 1920065). To be noted: HEK293 WT calcium flux, fluorescence, agonist mode; series mostly up to 57.6 µM. In short, it runs like this:
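Seed cells, incubate 18 h (37 C, 5% CO2); add calcium dye, 1 h at 37 C; pin-transfer compounds, ATP control or DMSO; read fluorescence 480/540 nm each second for 3 min.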

The nature of assay [6]: p53 small molecule agonists, cell-based qHTS assay with human liver microsomes: qHTS cell viability counter screen (AID 1963579). Further: nearly all actives have a fitted effect of over 45% in size. Further: potency means the concentration at half of the fitted maximal effect. To be noted: p53RE-bla HCT-116 viability, ATP luminescence, 16 h, HLM; series mostly up to 66 µM. In short, it runs like this: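 Tox21 library compounds, delivered from DMSO stocks, were tested on p53RE-bla cells together with 0.5 mg/mL human liver microsomes and 0.5 mg/mL NADPH (final) over 16 h at 37 C; CellTiter-Glo luminescence served as the cytotoxicity measure.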

A short description of assay [7]: p53 small molecule agonists, cell-based qHTS assay with rat liver microsomes: qHTS cell viability counter screen (AID 1963580). Further: nearly all actives have a fitted effect of over 45% in size. Further: potency means the concentration at half of the fitted maximal effect. The following applies: p53RE-bla HCT-116 + rat microsomes, ATP viability, 16 h; series mostly up to 66 µM. The procedure, abridged:
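Cytotoxicity counter screen: intracellular ATP measured by CellTiter-Glo luminescence in the same wells as the beta-lactamase reporter read, on HCT-116 p53RE-bla cells exposed 16 h at 37 C to compounds with rat liver microsomes and NADPH, each 0.5 mg/mL final.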

Assay [8] concerns the target 5-hydroxytryptamine receptor 2A (Homo sapiens) (UniProt P28223). The assay can be described thus: 5-hydroxytryptamine receptor 2A (HTR2A) small molecule antagonists, cell-based qHTS assay (AID 1963586). Further: nearly all actives have a fitted effect of over 45% in size. The following applies: HTR2A-CHO cells, DOI-induced calcium flux, fluorescence; series mostly up to 61.5 µM. In short, it runs like this: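 CHO cells stably expressing human HTR2A were plated for 18 h at 37 C, then loaded with calcium dye for 1 h. Compounds were preincubated 5 min at room temperature before DOI (4 nM solution) was added. Kinetic fluorescence was read for 3 min.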

For assay [9] the target is unchanged. The assay can be described thus: 5-hydroxytryptamine receptor 2A (HTR2A) small molecule agonists, cell-based qHTS assay (AID 1963587). Further: nearly all actives have a fitted effect of over 30% in size. The following applies: HTR2A-CHO cells, calcium flux fluorescence, agonist mode; series mostly up to 76.8 µM. The procedure, abridged:
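CHO cells stably expressing human HTR2A, plated 18 h, loaded with calcium dye 1 h at 37 C. Agonist mode: compounds added and intracellular calcium fluorescence recorded kinetically for 2 min at 1 sec intervals.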

The target in assay [10] is Muscarinic acetylcholine receptor M1 (Homo sapiens) (UniProt P11229). The assay can be described thus: Cholinergic receptor muscarinic 1 (CHRM1) small molecule antagonists, cell-based qHTS assay (AID 1963588). Further: nearly all actives have a fitted effect of over 40% in size. The following applies: CHRM1-CHO antagonist mode, calcium flux fluorescence; series mostly up to 61.5 µM. The procedure, abridged:
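Compounds were tested at 15 concentrations in three independent runs. Dye-loaded CHRM1-CHO cells were exposed 5 min at room temperature before stimulation by acetylcholine added at 50nM. Intracellular calcium was read kinetically on FDSS for 3 min.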

Assay [11] shares this target. The experiment in a line: Cholinergic receptor muscarinic 1 (CHRM1) small molecule agonists, cell-based qHTS assay (AID 1963589). Further: nearly all actives have a fitted effect of over 35% in size. To be noted: CHRM1-CHO cells, agonist mode, calcium flux fluorescence; series mostly up to 76.8 µM. In short, it runs like this: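 Cells were plated and incubated 18 h at 37 C/5% CO2, loaded with calcium dye for 1 h at 37 C, then treated with compounds in DMSO. Fluorescence was recorded kinetically at 1 sec intervals.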

A short description of assay [12]: cAMP Responsive Elements (CRE) small molecule agonists, cell-based qHTS assay (AID 1963590). The following applies: CRE-bla HEK293T, beta-lactamase FRET ratio, 3 h; series mostly up to 92.4 µM. In short, it runs like this: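 Cells carrying a CRE-driven beta-lactamase reporter (HEK 293T) are seeded, incubated overnight (18 h), and treated with test compounds for 3 h at 37 C; reporter activity is then detected with a FRET substrate after 2 h at room temperature.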

Assay [13] can be described thus: cAMP Responsive Elements (CRE) small molecule antagonists, cell-based qHTS assay (AID 1963591; active means well fitted inhibition curve with a large enough effect in the signal ratio in the repeat runs, not every such curve was filed as active; the % refers to the signal ratio). To be noted: CRE-bla HEK293T, beta-lactamase FRET ratio; series mostly up to 92.4 µM. In short, it runs like this:
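Cells (CRE-bla HEK 293T, DMEM with 10% dialyzed FBS and 25 mM HEPES) are seeded and incubated 18 h. Compounds are added with NKH477 agonist at 0.25 uM final for 3 h, then FRET substrate for 2 h.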

The target in assay [14] is Beta-2 adrenergic receptor (Homo sapiens) (UniProt P07550). The assay can be described thus: Adrenergic beta2 receptor (ADRB2) small molecule antagonists, cell-based qHTS assay (AID 1963592). Further: nearly all actives have a fitted effect of over 50% in size. The following applies: CHO-ADRB2 cells, isoproterenol-stimulated cAMP HTRF ratio, 0.5 h; series mostly up to 92.4 µM. The procedure, abridged:
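Assay format: CHO-ADRB2 cells, 18-20hr seeding at 37C/5% CO2, then compound plus 1nM isoproterenol agonist mix for 0.5hr RT. Homogeneous time-resolved fluorescence cAMP detection after 1hr, expressed as 665/615 nm ratio.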

Assay [15] has as its target D(2) dopamine receptor (Homo sapiens) (UniProt P14416). The assay can be described thus: Dopamine D2 receptor (DRD2) small molecule agonists, cell-based qHTS assay (AID 1963594). Further: nearly all actives have a fitted effect of over 35% in size. To be noted: HEK293-DRD2 cAMP HTRF, agonist mode, 30 min; series mostly up to 92.4 µM. The procedure, abridged: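 HEK293 cells stably expressing human DRD2, pre-treated with PDE inhibitor Ro20-1724 (0.1 mM final) and compound 10 min at room temperature, then stimulated with NKH477 (200nM […]) for 30 min. cAMP read by HTRF (665/620 nm).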

The nature of assay [16]: p53 small molecule agonists, cell-based qHTS assay: qHTS cell viability counter screen (AID 1963581). Further: nearly all actives have a fitted effect of over 45% in size. Further: potency means the concentration at half of the fitted maximal effect. The following applies: p53RE-bla HCT-116 viability, ATP luminescence, 16 h; series mostly up to 66 µM. The procedure, abridged: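 Viability was counter-screened in parallel with the p53 agonist reporter by measuring intracellular ATP luminescence in the same HCT-116 p53RE-bla wells after 16 h compound treatment at 37 C.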

Assay [17] addresses Beta-2 adrenergic receptor (Homo sapiens) (UniProt P07550). The assay can be described thus: Adrenergic beta2 receptor (ADRB2) small molecule agonists, cell-based qHTS assay (AID 1963593).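 Further: CHO cells stably overexpressing human ADRB2.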 To be noted: CHO-ADRB2 cells, cAMP HTRF, 30 min; series mostly up to 92.4 µM. In short, it runs like this: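 CHO cells stably over-expressing ADRB2 were plated overnight at 37C, then dosed with compounds plus a stimulation mix containing 100uM IBMX and 25uM Ro-20-1724 for 0.5hr at room temperature. cAMP was measured by HTRF competition, 1hr.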

Assay [18] deals with D(2) dopamine receptor (Homo sapiens) (UniProt P14416). The experiment in a line: Dopamine D2 receptor (DRD2) small molecule antagonists, cell-based qHTS assay (AID 1963595; active means well fitted inhibition curve with a large enough effect in the signal ratio in the repeat runs, with a control signal flat; the % refers to the signal ratio). The following applies: HEK293-DRD2 cAMP HTRF antagonist mode; series mostly up to 92.4 µM. In short, it runs like this: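 Antagonist mode in DRD2-HEK293 cells: after compound addition with 0.1 mM Ro20-1724, cells received quinpirole (12 nM) and NKH477 (200 nM) for 30 min at room temperature; HTRF cAMP read after 1 h detection.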
D(2) dopamine receptor (Homo sapiens), sequence (P14416 whole entry, looked up): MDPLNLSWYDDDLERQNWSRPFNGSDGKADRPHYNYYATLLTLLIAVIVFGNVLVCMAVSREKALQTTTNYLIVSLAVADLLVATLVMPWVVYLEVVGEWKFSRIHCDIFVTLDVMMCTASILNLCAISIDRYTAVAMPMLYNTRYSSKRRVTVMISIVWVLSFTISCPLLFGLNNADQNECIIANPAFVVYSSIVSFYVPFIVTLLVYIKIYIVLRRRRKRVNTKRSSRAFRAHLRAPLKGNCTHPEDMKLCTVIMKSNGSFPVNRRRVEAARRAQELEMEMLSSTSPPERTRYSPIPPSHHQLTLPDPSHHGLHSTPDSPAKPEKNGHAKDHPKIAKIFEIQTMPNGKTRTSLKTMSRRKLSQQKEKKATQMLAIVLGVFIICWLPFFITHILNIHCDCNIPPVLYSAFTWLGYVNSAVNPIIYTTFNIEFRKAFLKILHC

Values without a mark were called inactive. Records with an inconclusive call do not appear. The source made the active and inactive calls. Unless noted, the call rests on the fitted dose curve.

Gonadotropin-releasing hormone receptor (Homo sapiens), sequence (P30968 whole entry, looked up): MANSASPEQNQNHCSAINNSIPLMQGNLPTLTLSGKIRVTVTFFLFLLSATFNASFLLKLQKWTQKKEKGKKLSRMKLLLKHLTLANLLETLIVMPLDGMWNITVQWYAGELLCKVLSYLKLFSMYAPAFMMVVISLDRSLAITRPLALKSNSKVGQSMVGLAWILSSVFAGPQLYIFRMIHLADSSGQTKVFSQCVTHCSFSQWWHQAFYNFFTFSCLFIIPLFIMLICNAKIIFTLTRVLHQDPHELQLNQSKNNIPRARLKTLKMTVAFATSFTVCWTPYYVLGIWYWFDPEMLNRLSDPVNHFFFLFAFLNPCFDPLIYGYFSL
5-hydroxytryptamine receptor 2A (Homo sapiens), sequence (P28223 whole entry, looked up): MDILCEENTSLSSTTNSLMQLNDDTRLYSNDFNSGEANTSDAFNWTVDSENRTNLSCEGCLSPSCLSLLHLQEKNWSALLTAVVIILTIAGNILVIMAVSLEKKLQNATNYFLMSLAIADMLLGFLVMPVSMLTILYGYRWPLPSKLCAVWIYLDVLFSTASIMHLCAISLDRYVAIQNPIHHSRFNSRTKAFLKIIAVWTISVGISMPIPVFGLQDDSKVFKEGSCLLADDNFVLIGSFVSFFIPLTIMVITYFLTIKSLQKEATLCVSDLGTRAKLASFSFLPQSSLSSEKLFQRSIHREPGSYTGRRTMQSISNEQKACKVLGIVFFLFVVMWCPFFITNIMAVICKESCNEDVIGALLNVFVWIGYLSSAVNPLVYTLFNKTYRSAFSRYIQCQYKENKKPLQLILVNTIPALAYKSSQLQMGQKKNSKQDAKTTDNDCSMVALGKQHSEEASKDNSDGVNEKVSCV
Beta-2 adrenergic receptor (Homo sapiens), sequence (P07550 whole entry, looked up): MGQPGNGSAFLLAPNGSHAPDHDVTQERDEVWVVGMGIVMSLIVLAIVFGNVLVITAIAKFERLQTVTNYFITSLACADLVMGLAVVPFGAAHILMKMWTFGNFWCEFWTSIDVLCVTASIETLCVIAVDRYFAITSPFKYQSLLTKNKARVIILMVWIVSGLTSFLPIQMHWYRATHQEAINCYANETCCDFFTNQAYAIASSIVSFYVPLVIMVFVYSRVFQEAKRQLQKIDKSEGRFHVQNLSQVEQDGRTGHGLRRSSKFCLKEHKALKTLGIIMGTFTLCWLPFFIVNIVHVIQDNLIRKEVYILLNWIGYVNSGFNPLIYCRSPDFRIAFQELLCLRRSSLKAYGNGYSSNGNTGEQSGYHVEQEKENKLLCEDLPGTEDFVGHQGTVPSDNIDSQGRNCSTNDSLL
KiSS-1 receptor (Homo sapiens), sequence (Q969F8 whole entry, looked up): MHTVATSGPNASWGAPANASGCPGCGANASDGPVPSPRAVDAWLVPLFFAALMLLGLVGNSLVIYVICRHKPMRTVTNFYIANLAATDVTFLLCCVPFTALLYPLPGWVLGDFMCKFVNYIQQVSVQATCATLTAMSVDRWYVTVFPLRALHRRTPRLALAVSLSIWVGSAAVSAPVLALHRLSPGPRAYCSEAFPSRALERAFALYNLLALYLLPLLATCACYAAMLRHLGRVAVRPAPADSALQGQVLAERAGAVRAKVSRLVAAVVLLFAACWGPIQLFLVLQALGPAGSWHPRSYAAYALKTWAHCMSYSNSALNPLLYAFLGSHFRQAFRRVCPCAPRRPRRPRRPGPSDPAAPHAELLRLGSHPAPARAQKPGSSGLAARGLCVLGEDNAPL
Muscarinic acetylcholine receptor M1 (Homo sapiens), sequence (P11229 whole entry, looked up): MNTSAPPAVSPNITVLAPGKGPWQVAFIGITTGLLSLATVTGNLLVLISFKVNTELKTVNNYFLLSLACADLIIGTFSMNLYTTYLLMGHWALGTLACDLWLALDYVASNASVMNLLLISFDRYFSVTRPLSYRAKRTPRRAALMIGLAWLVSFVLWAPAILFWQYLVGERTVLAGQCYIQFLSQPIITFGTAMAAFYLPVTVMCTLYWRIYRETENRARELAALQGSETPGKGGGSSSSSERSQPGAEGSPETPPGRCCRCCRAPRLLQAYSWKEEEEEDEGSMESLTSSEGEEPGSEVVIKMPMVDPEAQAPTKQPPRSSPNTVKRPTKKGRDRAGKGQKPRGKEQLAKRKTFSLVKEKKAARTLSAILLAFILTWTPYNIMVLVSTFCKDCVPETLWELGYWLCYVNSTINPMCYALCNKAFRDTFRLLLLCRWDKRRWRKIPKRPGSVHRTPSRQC

Regarding `O=S(=O)(O)c1cc(O)c2ccc(Nc3ccccc3)cc2c1`, the Potency entry in assay [1], in [2], in assay [3], in assay [4], in [5] and in [6] was “inactive” each time. Also, the Potency result in [7], in assay [8], in assay [9], in assay [10], in assay [11] and in assay [12] was “inactive” throughout. Also, the Potency result in assay [13], in assay [14] and in [15] was “inactive” throughout.
`CC(=O)OCC(=O)[C@@]1(O)CC[C@H]2[C@@H]3CCC4=CC(=O)CC[C@]4(C)[C@H]3C(=O)C[C@@]21C`: the Potency result in assay [1], in assay [2], in assay [3], in assay [4], in assay [5] and in assay [6] was “inactive” in each case. In addition, the Potency entry in [7], in assay [16], in [13], in assay [14] and in assay [15] was “inactive” throughout.
Consider `N=C1N=C(N)c2cc3ccccc3cc21`, for which the Potency in assay [1] is 24.3 µM (active); in assay [2] it was 21.7 µM (active); in [6] it was 45.8 µM (active); in assay [7], 45.8 µM (active); in [16] it was 23.6 µM (active). Moreover, the Potency entry in [3], in assay [4], in [5], in assay [9] and in assay [11] was “inactive” throughout.
Regarding `CCN1CCN(C(=O)N[C@@H](C(=O)N[C@@H]2C(=O)N3[C@@H]2SC(C)(C)[C@H]3C(=O)O)c2ccccc2)C(=O)C1=O`, the Potency result in [1], in assay [2], in assay [3], in assay [4], in [5] and in assay [6] was “inactive” in each case. For the same molecule, the Potency result in assay [7], in assay [16], in assay [12], in assay [13] and in assay [15] was “inactive” each time.
Consider `COC(Cc1ccccc1)OC`, for which the Potency result in [1], in [2], in assay [3], in assay [4], in assay [5] and in assay [6] was “inactive” throughout. The Potency entry in assay [7], in assay [16], in [9], in assay [11], in assay [12] and in [14] was “inactive” each time. Moreover, the Potency result in assay [17], in assay [15] and in [18] was “inactive” in each case.
In the case of `CCCCOc1ccc(CC(=O)NO)cc1`, the Potency result in assay [1], in [2], in [3], in assay [4], in assay [5] and in assay [6] was “inactive” in each case. Also, the Potency result in assay [7], in [8], in [9], in assay [10], in assay [11] and in assay [12] was “inactive” each time. Further, the Potency entry in [13], in [14], in assay [17] and in assay [15] was “inactive” in each case.
On to `CC[C@H]1OC(=O)[C@H](C)[C@@H](O[C@H]2C[C@@](C)(OC)[C@@H](O)[C@H](C)O2)[C@H](C)[C@@H](O[C@@H]2O[C@H](C)C[C@H](N(C)C)[C@H]2O)[C@](C)(O)C[C@@H](C)/C(=N\OCOCCOC)[C@H](C)[C@@H](O)[C@]1(C)O`, for which the Potency entry in assay [1], in [2], in [3], in [4], in assay [5] and in assay [6] was “inactive” each time. For the same molecule, the Potency result in [7], in [16], in [12], in [14], in assay [15] and in [18] was “inactive” throughout.
In the case of `CCOC(=O)CC(=O)c1ccccc1`, the Potency entry in [1], in assay [2], in assay [3], in [4], in assay [5] and in [6] was “inactive” throughout. The Potency result in [7], in [8], in assay [9], in [10], in [11] and in assay [12] was “inactive” in each case. For the same molecule, the Potency entry in assay [14], in [17], in [15] and in assay [18] was “inactive” in each case.
As for `C/C=C/C=C/C=O`, the Potency result in assay [1], in [3], in assay [4], in assay [5], in assay [6] and in assay [7] was “inactive” in each case. Further, the Potency result in [8], in [9], in assay [10], in assay [11], in [12] and in [13] was “inactive” throughout. Moreover, the Potency result in assay [14] and in assay [15] was “inactive” throughout. Besides, the Potency in [2] is 60.7 µM (active).
